Only some compounds are listed: those with a hit (about 2.4% of all), similar ones and a draw of the others.
Cruzain inh Det = inhibitors of Trypanosoma cruzi cruzain with detergent | purified cruzain, Z-FR-AMC fluorescence, 0.01% Triton | AID 1478 | 200,000 compounds, 0.43% hits | Potency, µM, without a hit: max response, negative = inhibition, actives largely listed as inhibitors;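 note: plate controls were neutral wells for no effect and buffer without enzyme for full effect; nearly all actives have a fitted effect of over 40% in size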
Target sequence (P25779 123-467 limits assumed): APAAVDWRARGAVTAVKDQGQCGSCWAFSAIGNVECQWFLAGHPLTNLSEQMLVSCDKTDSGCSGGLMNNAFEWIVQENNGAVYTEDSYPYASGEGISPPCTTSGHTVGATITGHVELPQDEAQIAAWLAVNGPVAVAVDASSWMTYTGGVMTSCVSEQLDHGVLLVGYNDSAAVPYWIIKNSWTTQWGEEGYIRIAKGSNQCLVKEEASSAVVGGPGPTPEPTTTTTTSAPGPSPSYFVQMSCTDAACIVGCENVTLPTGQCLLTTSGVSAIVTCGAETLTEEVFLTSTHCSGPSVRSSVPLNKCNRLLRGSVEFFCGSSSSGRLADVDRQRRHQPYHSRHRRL
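Cysteine protease activity tested under reducing, mildly acidic conditions (100 mM sodium acetate pH 5.5, 5 mM DTT) plus 0.01% Triton X-100. Cruzain 1.5 nM; substrate Z-FR-AMC 2 uM; 15 min compound preincubation at room temperature.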
Cruzain inh noDet = blocks cruzain activity in detergent-free assay. 200,000 compounds, 2.3% hits. purified cruzain, Z-FR-AMC fluorescence, no detergent. Potency, µM, inactives show max response, negative = inhibition, actives largely listed as inhibitors. P25779;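 note: plate controls were enzyme without inhibitor for no effect and buffer without enzyme for full effect; nearly all actives have a fitted effect of over 40% in size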
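Purified cruzain at 1.5 nM, pre-incubated 15 min with compound at room temperature in 100 mM sodium acetate pH 5.5, 5 mM DTT, 0.00005% Triton X-100. Reaction started with 2 uM Z-FR-AMC; AMC fluorescence increase over 60 s gives rate.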
The depositor's hits bear a star; u = inconclusive. Calls come from the whole dose curve; as a rule, active = well fitted curve in the direction sought with a large enough effect; inconclusive = small, poorly fitted or top-dose-only effect, or another doubt; inactive = no such curve, though single readings can be large; an effect the other way counts as inactive or inconclusive. Potency is the fitted concentration of half-maximal effect.

SMILES	Cruzain inh Det	Cruzain inh noDet
O=C(NCCCN1CCN(Cc2ccccc2)CC1)C1CCN(c2nnc(-n3cccc3)s2)CC1	-6.8%	-9.4%
O=C(NC(=S)NCc1ccc(-c2nc3ccccc3s2)cc1)c1ccco1	-2.5%	u
CN1C(=O)/C(=N/OC(=O)c2ccccc2)c2ccccc21	4.47µM*	6.31µM*
O=C(CCn1c(=O)c2cccn2c2cccnc21)NCc1ccccc1F	-0.5%	13.2%
COC(=O)c1cccc(C23CC4(C2)[C@H](CN(Cc2ccc(-c5ccccc5)cc2)[C@@H]4c2ccccc2)C3c2ccccc2)c1 (some centres not stated)	2.8%	12.6µM*
COCc1cc(C)nc(OCC(=O)N/N=C/c2cc(C)n(-c3c(C)cccc3C)c2C)c1C#N	-2.7%	10.2%
O=C(CN1C(=O)NC2(CCc3ccccc3C2)C1=O)Nc1ccc(Cl)cc1F (configuration not stated)	-1.6%	-7.3%
CC1CCCCN1S(=O)(=O)c1ccc(C(=O)Nc2ccccc2-c2nc3ccccc3[nH]2)cc1 (configuration not stated)	-4.9%	u
COc1cccc2cc(-c3nc(-c4cccs4)no3)c(=O)oc12	-0.1%	-3.8%
Cc1cc(NC(=O)CSc2nc3cc(Cl)ccc3s2)no1	1.4%	10µM*
Cc1cccc2nc(CSc3nc4ccc([N+](=O)[O-])cc4[nH]3)c(Br)n12	-6.7%	3.16µM*
Cc1ccc(O)c(C2=Nc3ccccc3N=C(c3ccco3)C2)c1	-0.3%	17.1%
COC(=O)/C=c1/s/c(=C(/C#N)C(=O)NCc2ccccc2)n(-c2ccccc2)c1=O	1.2%	u
Cc1cccc(-c2cc(-c3ccccc3)nc(SCC(=O)Nc3ccccc3)c2C#N)c1	1.1%	12.2%
Cc1ccc(NC(=O)c2ccc(CN3C(=O)CCn4nc(C)cc43)cc2)c(Cl)c1	-3.5%	15.5%
COc1ccc(-n2cccc2/C=C2/NC(=O)N(c3cccc(Cl)c3)C2=O)cc1	-4.4%	10µM*
Cc1ccc(S(=O)(=O)N[C@H](CO)C(=O)O)cc1	1.6%	4.4%
Cc1c(Cc2ccccc2)sc(N)c1C(N)=O	-5.7%	u
COc1ccc(-n2c(C)cc(=O)c3c2CC(C)(C)CC3=O)cc1	4.2%	-4.5%
CCn1c(-c2nonc2NC(=O)c2ccccc2)nc2ccccc21	-2.6%	4.2%
OC[C@@H]1[C@@H](c2ccc(F)cc2)C(c2ccc(F)cc2)=NN1c1ccccc1	-2.5%	20µM*
CCc1cc2ccccc2nc1SCC(=O)Nc1cc(C)on1	1.3%	-7.9%
COc1ccc(-c2cc(C(=O)Nc3nc4c(C)cccc4s3)c3ccccc3n2)cc1OC	2.6%	2.1%
CC(=O)c1ccc(NC(=O)CCc2c(C)nc3c(c(C)nn3-c3ccc(C)cc3)c2C)cc1	-4.6%	2.7%
Cc1onc(-c2ccccc2Cl)c1C(=O)Nc1nc2c(s1)CCCC2	-1.1%	25.1µM*
SMILES	Cruzain inh Det	Cruzain inh noDet
Clc1ccc2nc(N3CCN(c4ccccc4)CC3)sc2c1	-0.3%	20µM*
CCN1CCN(C(=O)c2cnn(-c3cccc(C)c3)c2C2CCN(C(=O)OC(C)(C)C)CC2)CC1	0.4%	-2.0%
CCn1c(SCC(=O)NCc2ccco2)nc2c(c1=O)SC(C)C2 (configuration not stated)	-5.8%	-23.6%
O=C(CCN1C(=O)/C(=C\c2cccs2)SC1=S)Nc1nccs1	-6.0%	-1.6%
COc1cc(/C=N/NC(N)=S)ccc1OCC(=O)Nc1ccc(C)cc1	2.51µM*	u
COc1ccc(/C=C/C(=O)NC(=S)NNC(=O)Cc2cccs2)cc1	0.2%	12.6µM*
CC(NC(=O)Nc1ccc(Cl)cc1)C(c1cccs1)N1CCOCC1 (configuration not stated)	-2.3%	-13.3%
CCN(CC)S(=O)(=O)c1ccc(-c2nnc(SCC(C)=O)o2)cc1	2.6%	8.3%
COc1ccc(NC(=O)C(=O)NCCC2=CCCCC2)c(OC)c1	1.8%	3.4%
S=C(Nc1ccccc1)Nc1nccs1	-4.6%	6.2%
CCCn1c(=O)c2ccccc2n2c(SCc3nc4ccccc4s3)nnc12	1.6%	12.6µM*
COc1ccc(N/N=C(/C)c2cnnc(-c3ccccc3)n2)cc1	-14.7%	15.8µM*
O=C(COC(=O)c1ccc2ccccc2c1)Nc1ncc(C(F)(F)F)cc1Cl	5.1%	-5.1%
COC(=O)c1ccccc1NC(=O)c1cc2sccc2n1C	-4.5%	-18.6%
COc1cccc(CNC(=O)CCc2cn(Cc3ccccc3Cl)c3ccccc23)c1	0.4%	u
C=CCSc1n[nH]c2nc3c(c(=O)n12)C1(CCCC1)Cc1ccccc1-3	1.9%	10µM*
COC(=O)c1ccc(Cn2nnc3ccccc3c2=O)o1	-0.1%	3.7%
Cc1cc(C)cc(OCC(=O)Nc2ccc(F)cc2)c1	0.2%	-18.6%
N#Cc1nc(-c2ccco2)oc1N1CCN(C(c2ccccc2)c2ccccc2)CC1	-13.3%	u
CCOC(=O)c1ccc(NC(=O)Cn2cnc3sc(C(=O)OCC)c(C)c3c2=O)cc1	0.6%	-6.3%
O=C(NCCc1nc2ccccc2n1Cc1ccc(Cl)cc1)c1ccccc1	6.31µM*	17.1%
COc1ccc(-c2nn(CCC(=O)O)cc2/C=C2\SC(N)=NC2=O)cc1OC	-3.9%	2.8%
CCC1CCc2nc3sc(C(=O)Nc4cccc(F)c4)c(N)c3cc2C1 (configuration not stated)	-4.8%	5.01µM*
O=C(COC(=O)CCSc1ccc(Cl)cc1)NCc1ccccc1Cl	-13.2%	-20.6%
COc1ccc2nc(NC(=O)CCc3nc(-c4ccccc4F)no3)sc2c1	0.4%	7.94µM*
SMILES	Cruzain inh Det	Cruzain inh noDet
Cc1nnc(-c2ccc(Oc3ccc(Br)cc3)c([N+](=O)[O-])c2)o1	-3.1%	4.5%
Cc1ccc(C)c(NC(=O)N2CC=C(c3c[nH]c4ccccc34)CC2)c1	-9.6%	-16.2%
COc1ccccc1[C@H]1C(c2ccc(F)cc2)=NN(c2ccccc2)[C@@H]1CO	-1.4%	31.6µM*
Cc1cccc(OCC(=O)Nc2ccc(N3CCCC3)cc2)c1C	u	3.16µM*
O=S(=O)(Cc1ccccc1)N1CCn2c(nc3ccccc32)C1	2.1%	-20.0%
O=C(COC(=O)[C@H](Cc1c[nH]c2ccccc12)NC(=O)c1ccc(Cl)cc1)Nc1ccc2c(c1)OCO2	3.55µM*	20µM*
Cc1c(C(=O)NCc2ccc3c(c2)OCO3)oc2ccc(S(=O)(=O)N3CCCCC3)cc12	3.0%	u
CN1CCN(c2ncc3nc(-c4ccccc4)c(=O)n(C4CC4)c3n2)CC1	31.6µM*	25.1µM*
Cc1occc1C(=O)N/N=C/C1=C(N2CCOCC2)C(=C\c2ccc(Cl)cc2Cl)/CC1	-5.0%	25.1µM*
CCOC(=O)Nc1ccc(=O)n(Cc2c(Cl)cccc2Cl)c1	-2.5%	-9.4%
CCCS(=O)(=O)N1CCN(c2ccccn2)CC1	1.3%	2.4%
CCc1nnc(NC(=O)CSc2nc(-c3ccc(F)cc3)cc(-c3ccccc3)c2C#N)s1	-0.3%	7.94µM*
COc1cc(OC)c2c(-c3cccc(-c4ccc(C(C)=O)cc4)c3)cc(=O)oc2c1	3.5%	u
CCCn1c(-c2cccc([N+](=O)[O-])c2)nc2c1c(=O)[nH]c(=O)n2Cc1ccccc1	-5.4%	-0.7%
CCc1ccc(C2CC(c3ccc(F)cc3)Nc3nc(N)nn32)cc1 (configuration not stated)	-5.1%	19.6%
O=C(Nc1nc2c(Cl)cccc2s1)c1ccc(Br)o1	6.8%	15.3%
